24 molecules from PubChem BioAssay (NCATS) can be followed below.

Records with an inconclusive call do not appear. Calls of active or inactive are those of the source. Unless noted, the call rests on the fitted dose curve; in most records, active means well fitted curve in the direction sought with a large enough effect; inconclusive means small, poorly fitted or top-dose-only effect, or another doubt; inactive means no such curve, though single readings can be large; an effect the other way counts as inactive or inconclusive.

Assay [1] in a line: Primary qHTS for inhibitors of nuclear receptor binding SET domain protein 2 (NSD2) in an isogenic RCH-ACV NSD2 p.E1099K mutant (9B) (AID 1645876). Further: nearly all actives have a fitted effect of over 70% in size. Further: potency means the concentration at half of the fitted maximal effect. On the technique in general: In qHTS, concentration-response curves come from the screen itself.
A short description of assay [2]: Primary qHTS for inhibitors of nuclear receptor binding SET domain protein 2 (NSD2) in an RCH-ACV wild type WT cells (2C) (AID 1645877). Further: nearly all actives have a fitted effect of over 70% in size. Further: potency means the concentration at half of the fitted maximal effect.
Assay [3] has as its target Glutathione peroxidase 1 (Homo sapiens) (UniProt P07203). Nature of the assay: Primary qHTS Assay for Inhibitors of Recombinant Selenoprotein Glutathione Peroxidase 1 (GPX1) (AID 1845191). Further: nearly all actives have a fitted effect of over 65% in size. The essentials: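 GR-coupled readout: NADPH consumption tracked by fluorescence, ex 340/em 450 nm, at t=0 and after 15 min at RT. Final mix 10 nM GPX1, 1 mM GSH, 0.5 mM CHP, 0.5 mM NADPH, 100 nM GR, 0.01% BSA, following 30 min enzyme–compound preincubation.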

For assay [4], the target named is Phospholipid hydroperoxide glutathione peroxidase GPX4 (Homo sapiens) (UniProt P36969). Nature of the assay: Primary qHTS Assay for Inhibitors of Recombinant Selenoprotein Glutathione Peroxidase 4 (GPX4) (AID 1845192). Further: nearly all actives have a fitted effect of over 65% in size. Further: potency means the concentration at half of the fitted maximal effect. The procedure, abridged:
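Steps: GPX4 plus compound, 30 min RT; add GR/GSH/NADPH master mix; start with cumene hydroperoxide; read 340/450 nm fluorescence at 0 and 15 min. Finals were 200 nM GPX4, 1 mM GSH, 0.5 mM CHP, 0.5 mM NADPH, 100 nM GR.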

Assay [5] can be described thus: qHTS drug screen for cell cycle checkpoint inhibitors in PARPi-resistant BRCA-mutant ovarian cancer cell lines. (AID 1963452; calls by dose curve). To be noted: PEO1/OlaR viability, CellTiter-Glo luminescence, 96 h, stronger effect = lower value. The procedure, abridged: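 PEO1, PEO4 and PEO1/OlaR ovarian cancer cells, 600 per well, exposed 96 h at 37C to a dilution series. Viability read by CellTiter-Glo luminescence, normalized to DMSO and empty wells; activity summarized as Z-AUC.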

A short description of assay [6]: NCATS anti-infectives library activity on HEK293 viability as a counter-qHTS vs the C. elegans viability qHTS (AID 1745854).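 Further: HEK293 cells exposed to compounds for 24 hr before the viability read; on the % scale 0 is the no-effect control and ±100 the full control effect.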 The essentials: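 Counter-screen for cytotoxicity: HEK293, 24 hr, 37C, compounds up to 41.7 uM final (a dilution series, 1:5). Readout CellTiter-Glo luminescence, 10 min RT. Digitonin control, 83.3 uM final.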
The target in assay [7] is Tyrosine-protein kinase Yes (Homo sapiens) (UniProt P07947). The assay is described as follows: qHTS for small molecule inhibitors of Yes1 kinase: Primary Screen (AID 686947).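 Further: plate controls were DMSO with enzyme for no effect and no-enzyme DMSO wells for full effect; nearly all actives have a fitted effect of over 60% in size.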 The essentials:
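ADP-Glo luminescence reports ADP formed by 4 nM Yes1 phosphorylating poly(E4Y) (0.3 mg/mL) with 0.1 mM ATP for 60 min at room temperature, following 20 min compound preincubation; normalised between DMSO wells with and without enzyme.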

Assay [8] in a line: qHTS for small molecule inhibitors of Yes1 kinase: Counter Assay (AID 686950).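 Further: no kinase present so only ADP-Glo detection of a fixed ADP amount is tested; luminescence from ADP-Glo reporting ADP in a fixed ATP and ADP mixture; series mostly up to about 77 µM; 0% = DMSO wells with ATP plus ADP and -100% = ATP-only wells without ADP.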 The procedure, abridged: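 No kinase present; 0.08 mM ATP + 0.02 mM ADP in 50 mM Tris pH 7.5, 10 mM MgCl2, 150 mM NaCl, 1 mM DTT; 20 min compound preincubation, 60 min RT, ADP-Glo luminescence, normalized to ATP/ADP (max) and ATP-only (min).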
The mark [9] stands for this setting: measured here: PEO1 parental Z-AUC.

Chain of Phospholipid hydroperoxide glutathione peroxidase GPX4 (Homo sapiens) (P36969 whole entry, looked up): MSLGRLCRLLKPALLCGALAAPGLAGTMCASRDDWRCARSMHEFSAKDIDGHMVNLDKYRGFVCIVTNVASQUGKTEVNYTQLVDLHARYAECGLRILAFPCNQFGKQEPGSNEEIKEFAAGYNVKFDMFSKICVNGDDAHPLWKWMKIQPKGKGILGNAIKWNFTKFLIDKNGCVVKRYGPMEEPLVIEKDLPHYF
Chain of Glutathione peroxidase 1 (Homo sapiens) (P07203 whole entry, looked up): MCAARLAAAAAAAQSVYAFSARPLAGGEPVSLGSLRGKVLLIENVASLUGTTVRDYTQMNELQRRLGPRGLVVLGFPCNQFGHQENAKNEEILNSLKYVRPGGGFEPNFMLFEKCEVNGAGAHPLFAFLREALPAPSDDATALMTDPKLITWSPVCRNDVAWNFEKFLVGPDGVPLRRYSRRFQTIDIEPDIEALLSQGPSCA
Chain of Tyrosine-protein kinase Yes (Homo sapiens) (P07947 whole entry, looked up): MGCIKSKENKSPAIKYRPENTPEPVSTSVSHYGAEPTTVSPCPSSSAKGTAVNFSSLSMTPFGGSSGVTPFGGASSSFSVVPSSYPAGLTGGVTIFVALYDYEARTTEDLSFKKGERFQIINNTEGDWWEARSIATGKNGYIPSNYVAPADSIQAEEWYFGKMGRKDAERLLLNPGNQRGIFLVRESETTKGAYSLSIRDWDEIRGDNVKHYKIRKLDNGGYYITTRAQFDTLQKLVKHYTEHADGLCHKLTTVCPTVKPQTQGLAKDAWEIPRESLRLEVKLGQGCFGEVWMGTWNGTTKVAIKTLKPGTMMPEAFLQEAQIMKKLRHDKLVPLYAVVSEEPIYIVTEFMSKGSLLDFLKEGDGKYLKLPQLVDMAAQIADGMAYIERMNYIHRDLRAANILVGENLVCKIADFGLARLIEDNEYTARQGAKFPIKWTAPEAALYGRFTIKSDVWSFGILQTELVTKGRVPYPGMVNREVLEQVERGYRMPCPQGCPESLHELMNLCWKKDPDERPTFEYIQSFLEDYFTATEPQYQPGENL

Consider `Cc1ccc(Nc2nnc(Cc3ccncc3)c3ccccc23)cc1Br`, for which the Potency in assay [1] is 14.8 µM (active); in assay [2], 13.2 µM (active). For the same molecule, the Potency result in assay [3] and in assay [4] was “inactive” throughout. For the same molecule, the Z-AUC was 0.372 (inactive) in assay [5], 0.414 in assay [5] (setting [9]) and -0.215 in assay [5] (measured here: PEO4 Z-AUC).
Turning to `CCCCCc1ccc(/C=C/[C@H](O)[C@@H](CO)NC)cc1`, the Potency in assay [1] was 23.1 µM (active). Further, the Potency result in assay [3] is “inactive”.
As to `CCCCCCCOc1ccc(CCC(N)(CO)CO)cc1C(F)(F)F`, the results for the Potency in assay [1] and in assay [2] were 11.8 µM (active) and 10.5 µM (active), respectively. Moreover, the Potency result in assay [4] was “inactive”. For the same molecule, the Z-AUC in assay [5] is -0.8 (inactive); in assay [5] (setting [9]), -1.22; in assay [5] (measured here: PEO4 Z-AUC) it was -1.35.
Consider `CN1CCN(CCCNc2ncc(Cl)c(-c3cc4c(C(=O)NC5CC5)cccc4s3)n2)CC1`, for which the Potency in assay [2] is 23.5 µM (active). For the same molecule, in assay [3], the Potency result is “inactive”.
Regarding `CO[C@H]1C[C@@H]2CC[C@@H](C)[C@@](O)(O2)C(=O)C(=O)N2CCCC[C@H]2C(=O)O[C@H]([C@H](C)C[C@@H]2CC[C@@H](OCCO)[C@H](OC)C2)CC(=O)[C@H](C)/C=C(/C)[C@@H](O)[C@@H](OC)C(=O)[C@H](C)C[C@H](C)/C=C\C=CC=C1C`, the results for the Potency in assay [1] and in assay [2] were 0.118 µM (active) and 0.0742 µM (active), respectively. The Potency entry in assay [3] was “inactive”. Besides, the Z-AUC was 0.703 (inactive) in assay [5], 0.778 in assay [5] (setting [9]) and 0.68 in assay [5] (measured here: PEO4 Z-AUC).
Take `Cc1noc(C)c1-c1ccc(-c2cc(C(N)=O)c(NC(N)=O)s2)c(O[C@H]2CCNC2)c1`: the results for the Potency in assay [1] and in assay [2] were 16.6 µM (active) and 14.8 µM (active), respectively. Moreover, the Potency entry in assay [3] is “inactive”. Besides, the Z-AUC is -0.139 (inactive) in assay [5], -0.81 in assay [5] (setting [9]) and -0.908 in assay [5] (measured here: PEO4 Z-AUC).
`Cc1ccc(C(=O)OCc2ccc([C@@H](CN)C(=O)Nc3ccc4cnccc4c3)cc2)c(C)c1`: the Potency in assay [1] was 4.07 µM (active); in assay [2] it was 3.62 µM (active). In assay [4], the Potency entry was “inactive”. Further, the Z-AUC in assay [5] was -1.52 (inactive); in assay [5] (setting [9]), -0.919; in assay [5] (measured here: PEO4 Z-AUC) it was -0.26.
Take `Cc1ccc(Nc2cc(N[C@@H]3CCCC[C@@H]3N)nnc2C(N)=O)nc1C`: the Potency in assay [1] was 1.05 µM (active); in assay [2], 0.934 µM (active). Also, the Potency result in assay [3] and in assay [4] was “inactive” each time. Further, the results for the Z-AUC in assay [5], in assay [5] (setting [9]) and in assay [5] (measured here: PEO4 Z-AUC) were -0.241 (inactive), -0.11 and 0.345, respectively.
On to `C[n+]1ccc(-c2c3nc(c(-c4cc[n+](C)cc4)c4ccc([nH]4)c(-c4cc[n+](C)cc4)c4nc(c(-c5cc[n+](C)cc5)c5ccc2[nH]5)C=C4)C=C3)cc1`, for which the Potency entry in assay [2] is “inactive”.
Regarding `NC(=O)c1cc(F)cc2c1C(=O)N(C1CCN(C3CCC(F)(F)CC3)CC1)C2`, the Potency result in assay [1], in assay [3] and in assay [4] was “inactive” in each case. Further, in assay [6], the molecule was classed as inactive. The Z-AUC was -0.257 (inactive) in assay [5], -0.805 in assay [5] (setting [9]) and -0.459 in assay [5] (measured here: PEO4 Z-AUC).
Turning to `CC(C)(C)S(=O)(=O)c1ccc2nccc(Nc3n[nH]c4ccc(F)cc34)c2c1`, in assay [1], the Potency was 13.2 µM (active). Further, the Potency entry in assay [3] and in assay [4] was “inactive” throughout. The results for the Z-AUC in assay [5], in assay [5] (setting [9]) and in assay [5] (measured here: PEO4 Z-AUC) were -0.44 (inactive), -0.407 and -0.499, respectively.
In the case of `Cc1ccc(-n2nc(C(C)(C)C)cc2NC(=O)NCc2cc(F)ccc2Oc2ccc3c(cnn3CCO)c2)cc1`, the figures for the Potency in assay [1] and in assay [2] were 16.6 µM (active) and 14.8 µM (active), respectively. Moreover, the Potency entry in assay [3] and in assay [4] was “inactive” each time. Besides, the Z-AUC in assay [5] was 1.04 (inactive); in assay [5] (setting [9]) it was 0.682; in assay [5] (measured here: PEO4 Z-AUC), 0.464.
`CC1(C)OCCn2c1nc1c(N3CCOCC3)nc(-c3cnc(N)nc3)nc12`: in assay [1], the Potency is 0.332 µM (active). Further, the Potency result in assay [3] and in assay [4] was “inactive” in each case. Moreover, the Z-AUC in assay [5] is -0.953 (inactive); in assay [5] (setting [9]), -0.219; in assay [5] (measured here: PEO4 Z-AUC) it was -0.151.
On to `CSc1ccc(C(=O)/C=C/c2cc(C)c(OC(C)(C)C(=O)O)c(C)c2)cc1`, for which the results for the Potency in assay [1] and in assay [2] were 19.1 µM (active) and 17.1 µM (active), respectively. For the same molecule, in assay [3], the Potency result is “inactive”. Moreover, the Z-AUC in assay [5] is -0.442 (inactive); in assay [5] (setting [9]), 0.00794; in assay [5] (measured here: PEO4 Z-AUC), -0.391.
Regarding `CCN1/C(=C/C(C)=O)Sc2ccc(O)cc21`, in assay [2], the Potency was 14.6 µM (active).
For the molecule `NC(=O)C1=C(O)[C@@]2(O)C(=O)C3=C(O)c4c(O)cccc4C[C@H]3C[C@H]2CC1=O`, the Potency in assay [1] was 4.17 µM (active); in assay [2], 3.32 µM (active). The Potency result in assay [3] is “inactive”. For the same molecule, the Z-AUC is -0.543 (inactive) in assay [5], -1.08 in assay [5] (setting [9]) and -1.12 in assay [5] (measured here: PEO4 Z-AUC).
As to `NC(=O)c1ccc2nc(-c3ccc(C4(N)CCC4)cc3)c(-c3ccccc3)n2n1`, the Potency is 0.296 µM (active) in assay [1] and 0.332 µM (active) in assay [2]. The Potency result in assay [3] and in assay [4] was “inactive” each time. Also, the Z-AUC in assay [5] was -0.331 (inactive); in assay [5] (setting [9]) it was -0.179; in assay [5] (measured here: PEO4 Z-AUC) it was 0.0521.
As for `C[C@H]1C[C@@H](n2c(Nc3ccc(OC(F)(F)F)cc3)nc3cc(CCC(=O)O)ccc32)CC(C)(C)C1`, the Potency result in assay [1] and in assay [3] was “inactive” each time. Further, the Potency in assay [4] was 2.55 µM (active).
As to `Cc1noc(-c2ccc(-c3ccc(C4(C(=O)O)CC4)cc3)cc2)c1NC(=O)O[C@H](C)c1ccccc1`, the Potency in assay [1] is 16.6 µM (active); in assay [2], 16.6 µM (active); in assay [4], 9.04 µM (active).
`COc1cc(N2CCN(C)CC2)ccc1Nc1ncc2c(n1)N(C)c1ccccc1C(=O)N2`: the Potency in assay [1] and in assay [2] was 16.6 µM (active) in each case. In addition, the Potency entry in assay [3] and in assay [4] was “inactive” each time. The Z-AUC was -0.466 (inactive) in assay [5], -0.178 in assay [5] (setting [9]) and 0.52 in assay [5] (measured here: PEO4 Z-AUC).
Turning to `CCN(C)S(=O)(=O)Nc1ccc(F)c(C(=O)c2c[nH]c3ncc(-c4cnc(C5CC5)nc4)cc23)c1F`, the Potency in assay [1] was 8.33 µM (active); in assay [2], 7.42 µM (active). Further, the Potency entry in assay [3] is “inactive”. The Z-AUC is 0.933 (inactive) in assay [5], 0.554 in assay [5] (setting [9]) and 0.574 in assay [5] (measured here: PEO4 Z-AUC).
In the case of `Nc1nonc1-c1nc2cnccc2n1C1CC1`, the call in assay [7] and in assay [8] was inactive. In addition, the Potency in assay [1] is 20.6 µM (active); in assay [2], 8.2 µM (active). In addition, in assay [3], the Potency result is “inactive”.
On to `COc1ccccc1-c1nc(SCC(=O)Nc2ccc(C)c(C)c2)n[nH]1`, for which the Potency result in assay [1] and in assay [3] was “inactive” throughout.
As to `CC(/C=C/[C@@H]1C[C@]1(C)c1ccc2c(c1)C(C)(C)CCC2(C)C)=C\C(=O)O`, the Potency result in assay [1], in assay [2] and in assay [3] was “inactive” each time. Besides, the Z-AUC in assay [5] is -0.0414 (inactive); in assay [5] (setting [9]) it was 0.571; in assay [5] (measured here: PEO4 Z-AUC) it was 0.122.
